The panel holds about 83,000 compounds, 20% with a hit somewhere; the sample as a whole holds those more often.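 Compound tested at a single concentration for 48 hours in 96-well plates; a percent growth value below 10 was scored as active.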 The source made the active and inactive calls.

We go through 40 compounds from PubChem BioAssay (NCI).

The test system of this assay is T-47D breast. The assay can be described thus: NCI-60 one-dose screen, 48 h (100 = growth as untreated, 0 = no growth, -100 = all killed). The conditions noted are these: 10 µM. On the procedure: Growth inhibition of the T-47D human tumor cell line is measured as a screen for anti-cancer activity. Cells are grown in 96 well plates and exposed to the test compound for 48 hours. Compounds are tested at a single concentration, which is 10^-5 M for most compounds. The reported endpoint is percent growth (GI% or GIPRCNT), where numbers from 0 - 100% represent growth inhibition, and numbers from -100% - 0 represent cell death. For example, a value of 40 represents 60% growth inhibition. A value of 0 means no net growth occurred over the course of the experiment. A value of -40 indicates 40% of cells at the beginning of the experiment died by the end of the experiment. A value of -100 means all cells are dead at the end of the experiment.
NCI-60 Human Tumor Cell Lines Screen was performed using the standard one-dose NCI protocol, which is described in more detail at https://dtp.cancer.gov/discovery_development/nci-60/default.htm.
Compounds with GIPRCNT values below 10 were considered active. Activity score was based on GIPRCNT using the following formula: […]
Score is 0 for GIPRCNT values of 100 or above, 50 for GIPRCNT values of 0, and 100 for GIPRCNT values of -100.
As for `Cn1cc(-c2nnc(N)nc2-c2c[nH]c3ccc(F)cc23)c2cc(Br)cnc21`, the growth is 44.1% (inactive).
As for `Cn1cc(-c2cc3nc(-c4c[nH]c5ccccc45)cc(N)n3n2)c2cc(Cl)ccc21`, the growth was -85.5% (active).
On to `COc1ccc(OC)c(-n2cc(C#N)c(N)c2C(=O)c2ccc(Cl)cc2Cl)c1`, for which the growth was 42.6% (inactive).
In the case of `COc1cc(C2CC(c3ccc(Oc4ccc(Cl)cc4)cc3)=NN2c2nc(-c3ccc(Cl)cc3)c(C#N)c(N3CCOCC3)n2)cc(OC)c1OC` (stereo not given) it was 91.8% (inactive).
Then `CC1(C)CC(=O)C2=C(C1)N(Cc1ccc(C(=O)O)cc1)C1=C(C(=O)CC(C)(C)C1)C2c1ccc(Cl)cc1`, with 91.9% (inactive); and `CC(C)(C)c1cc(/C=C2\S/C(=N/c3ncn[nH]3)NC2=O)cc(C(C)(C)C)c1O`, with 10.3% (inactive); and `Cn1cc(-c2cc(N)n3nc(-c4cn(C)c5ccccc45)cc3n2)c2cc(F)ccc21`, with -50.1% (active).
`O=C(c1ccc(F)cc1)C(c1c[nH]c2ccccc12)c1c[nH]c2ccccc12`: the growth was 63.9% (inactive).
`C#CCOc1cc(N(CC)CC)ccc1C(C(=O)NC(C)(C)C)N(C(=O)C1CCc2cc(F)ccc2O1)c1ccc(F)cc1F` (stereo not given): the growth is 37.4% (inactive).
In the case of `Cn1cc(-c2nnc(N)nc2-c2c[nH]c3ccccc23)c2cc(Br)cnc21` it was 29.4% (inactive).
Then `O=C(c1ccccc1)c1ccc2nc(-c3ccccc3Br)[nH]c2c1`, with -59.3% (active).
Then `O=C(CN1CCN(c2ncnc3c2cnn3-c2ccccc2)CC1)Nc1ccc(Br)cc1`, with 41.6% (inactive); and `O=C(CN1CCN(c2ncnc3c2cnn3-c2ccccc2)CC1)Nc1ccc(Cl)cc1`, with 26.7% (inactive).
Take `COc1ccc(C(=O)COc2ccc(NC(=O)Nc3ccc(Cl)c(C(F)(F)F)c3)cc2)cc1`: the growth is 12.5% (inactive).
Then `COC(=O)CNC(=O)COc1c(OC)c(OC)cc2oc(-c3cccc(C(=O)Nc4ccc(Cl)cc4)c3)cc(=O)c12`, with 37.9% (inactive); and `O=C(CC(=O)Nc1ccc(Oc2ncnc3scc(Nc4n[nH]c(=S)s4)c23)cc1)Nc1ccc(Cl)cc1`, with 55.1% (inactive).
In the case of `COc1ccc(NCc2cn(-c3ccc(C(=O)O)cc3)nc2-c2ccc(F)cc2)cc1C(F)(F)F`, the growth was 47.5% (inactive).
In the case of `Fc1ccc(/C=C/c2nc3ccccc3n3c(-c4ccc(Cl)cc4)nnc23)cc1` it was 60.9% (inactive); in that of `O=[N+]([O-])c1cccc(-c2nnc3c(/C=C/c4ccccc4O)nc4ccccc4n23)c1`, 26.3% (inactive).
Then `CC1[C@H]2[C@H](C[C@H]3[C@@H]4CC=C5c6sc(Nc7cccc(Cl)n7)nc6CC[C@]5(C)[C@H]4CC[C@@]32C)O[C@]12CC[C@@H](C)CO2` (stereo not given in full), with 68% (inactive); and `CCn1c(SCC(=O)Nc2ccc(-c3nc4ccccc4[nH]3)cc2)nc2ccccc2c1=O`, with -58.2% (active); and `O=C(Nc1ccc(OCc2ccc(F)cc2)cc1)Nc1ccc(Cl)c(C(F)(F)F)c1`, with 6.12% (active).
Then `COc1ccccc1-n1cc(C#N)c(N)c1C(=O)c1ccc(Cl)cc1Cl`, with 28.5% (inactive); and `O=C(CSc1nc2ccccc2c(=O)n1-c1ccc(Cl)cc1)Nc1ccc(-c2nc3ccc([N+](=O)[O-])cc3[nH]2)cc1`, with 6.69% (active); and `O=C(c1ccc(Cl)cc1)C(c1c[nH]c2ccccc12)c1c[nH]c2ccccc12`, with -30.6% (active).
Consider `COc1ccc(-n2c(SCC(=O)NNS(=O)(=O)c3ccccc3)nc3ccc(Cl)cc3c2=O)cc1`, for which the growth is 94.8% (inactive).
Then `COc1ccc(C2c3sc4ccc(C)cc4c3Oc3nc[nH]c(=O)c32)cc1` (stereo not given), with 83.4% (inactive); and `COc1ccc(C2c3sc4ccc(C)cc4c3Oc3nc(N)nc(N)c32)cc1` (stereo not given), with 61.3% (inactive); and `COc1cc2oc(-c3cccc(C(=O)Nc4ccc(Cl)cc4)c3)cc(=O)c2c(OCCN)c1OC`, with -73.8% (active).
Then `CC1(C)CC[C@]2(C(=O)O)CC[C@]3(C)C(=CCC4[C@@]5(C)C[C@@H](O)[C@@H]6OC(c7cccc(F)c7)OC[C@@]6(C)C5CC[C@]43C)C2C1` (stereo not given in full), with 38.9% (inactive).
In the case of `COc1ccc(Cn2cc(C#N)c(N)c2C(C)=O)c(OC)c1` it was 106% (inactive).
As for `Cc1ccc2sc3c(c2c1)Oc1nc[nH]c(=O)c1C3c1cccc(F)c1` (stereo not given), the growth was 83.9% (inactive).
Consider `Cn1cc(/C=C(/SS/C(=C/c2cn(C)c3cccc(C(=O)O)c23)C(=O)O)C(=O)O)c2c(C(=O)O)cccc21`, for which the growth is 101% (inactive).
Then `COc1ccc2[nH]cc(-c3nc(N)nnc3-c3cn(C)c4ncc(Br)cc34)c2c1`, with 48.5% (inactive); and `COc1ccc(C(=O)COc2ccc(NC(=O)Nc3ccccc3)cc2)cc1`, with 65.6% (inactive).
Turning to `O=C1S/C(=C\c2ccc([N+](=O)[O-])cc2)C(=O)N1CCN1CCCCC1`, the growth was 95.6% (inactive).
In the case of `C#C[C@]1(O)CC[C@H]2[C@@H]3CC=C4c5sc(Nc6ccc(N(C)C)cc6)nc5CC[C@]4(C)[C@H]3CC[C@@]21C` it was 28.6% (inactive); in that of `O=C1NC(=S)S/C1=C\c1cn(-c2ccccc2)nc1-c1ccc([N+](=O)[O-])cc1`, 6.73% (active); in that of `O=C1NC2C=CC=CC2/C1=C1/SC(=S)N(C2CC(=O)N(c3ccc(Br)cc3)C2=O)C1=O` (stereo not given), 82.9% (inactive).
Then `Cc1cc(N=C2NC(=O)/C(=C/c3cc(C(C)(C)C)c(O)c(C(C)(C)C)c3)S2)n[nH]1`, with 3.32% (active).
